For 20 molecules, inhibition results are on record in PubChem BioAssay AID1486 (The Scripps Research Institute Molecular Screening Center, 2009).

Among all 220,000 compounds or so, about 2,400 (1.1%) were called active. Shown is part of a subset that was picked to be rich in actives. A number with no mark means an inactive call.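 The calls were made as follows: active = inhibition above a per-campaign cutoff, the mean inhibition of all tested compounds plus 3 SD (cut at about 27% in these data); inactive = the rest.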

This assay can be described thus: parental Ba/F3 cell viability inhibition, counter-screen for JAK2V617F inhibitor project, murine pro-B, CellTiter-Glo luminescence (AID 1486).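 Also: 0% = DMSO wells and 100% = JAK Inhibitor I control wells.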 The note with it: CellTiter-Glo ATP luminescence, at 5.6 µM, active compounds read high. In general terms: Counterscreens check selectivity or assay interference.
One may read the inhibition as the relative decrease from the control value, in per cent. In the case of `CCCCCCCCCCCCn1ccc(=N)cc1`, the inhibition was 102% (active).

Turning to `CN(C)CC1Oc2ccccc2OC1(O)c1ccccc1` (stereo not given), the inhibition was 8.72%.

Consider `CC(C)c1ccc(-n2c(O)c(/C=N/N3CCOCC3)c(=O)[nH]c2=S)cc1`, for which the inhibition was 2.53%.

Take `O=C1CC(=O)N(Cc2ccccc2)C(=O)N1CCCCCCN1C(=O)CC(=O)N(Cc2ccccc2)C1=O`: the inhibition is -0.44%.

As for `CC1=CC(=Cc2sc3ccccc3[n+]2C)C=C(C)O1`, the inhibition was 106% (active).

Take `CCOc1cccc(=NC2CCCCC2)c2c(C)[nH]c(C)c12`: the inhibition was 50.8% (active).

Regarding `CC1=C(C(=O)Nc2ccccc2)S(=O)(=O)CCO1`, the inhibition is 0.55%.

For `O=c1c2ccccc2nc(/C=C/c2ccco2)n1-c1ccccc1O`, the inhibition is -6.32%.

For `CCOP(=O)(OCC)C(NC(=O)NC)C(N)=O` (stereo not given), the inhibition is 4.51%.

In the case of `COc1cc(OC)cc(C2(C#N)CCN(C)CC2)c1`, the inhibition is -2.96%.

For the molecule `O=c1[nH]c(=O)n(CCc2ccc(F)cc2)c(O)c1/C=N/N1CCCCC1`, the inhibition was -4.39%.

For `COc1ccc(-n2c(O)c(C(C)=Nc3ccc4c(c3)CCC4)c(=O)[nH]c2=O)cc1`, the inhibition is 2.36%.

For `Cc1ccc(CN2CCCC(C(=O)c3ccc4c(c3)OCO4)C2)cc1C` (stereo not given), the inhibition was 2.33%.

On to `CCC(C)n1c(O)c(/C=N/Nc2nc3c(c(=O)n(C)c(=O)n3C)n2C)c(=O)[nH]c1=S` (stereo not given), for which the inhibition was -0.78%.

Take `CC/C(=N\NC(=O)c1ccccc1O)c1c(O)n(Cc2ccccc2)c(=O)[nH]c1=O`: the inhibition is -2.72%.

For the molecule `COc1ccc(-n2c(-c3ccccc3)nc3ccccc3c2=O)cc1`, the inhibition is 1.83%.

On to `COCc1cc(OC(=O)N(C)C)nc(-c2ccc(C)c(Cl)c2)n1`, for which the inhibition was 3.28%.

For `CC1(C)Cc2c(C#N)c(N3CCNCC3)nc(-c3ccco3)c2CS1`, the inhibition is 1.77%.

With `CCOc1ccc(-c2cc(C)[n+](CCN(CC)CC)c(-c3ccc(OCC)cc3)c2)cc1`, the inhibition is 81.7% (active).

On to `CNC(=O)O/N=C(\N)Cc1csc2ccc(Cl)cc12`, for which the inhibition is 3.22%.
